High-throughput results as filed in PubChem BioAssay.
MCF10A rerep = DNA re-replication induction in MCF 10a cells | 350,000 tested, 2.9% active | Potency, µM (top dose mostly 46.1 µM), actives largely listed as activators | AID 624296 | MCF 10A DNA re-replication, Hoechst nuclear intensity, 48 h; further: nearly all actives have a fitted effect of over 50% in size
KB-V1 cytotox = kills drug-selected multidrug resistant KB-V1 cells | KB-V1 MDR cells viability, CellTiter-Glo, 72 h | Potency, µM (highest dose often 46.1 µM), actives largely listed as cytotoxic | 400,000 tested, 3.4% active | AID 1347076; further: nearly all actives have a fitted effect of over 60% in size
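In this primary screen, KB-V1 cells overexpressing P-gp are incubated with library compounds (lowest to highest concentration) for 72 h at 37 degrees C before a luminescent ATP viability read.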
HT1080 IDH1KD tx = toxicity to HT-1080 IDH1 knockdown cells (counter line). HT-1080 IDH1 knockdown viability, ATP luminescence, 48 h. Potency, µM (series often up to 46.1 µM), usual class: cytotoxic. 360,000 tested, 2% active
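Cytotoxicity counter-line: IDH1KD HT-1080, 48 h, CellTiter-Glo. Curves classed by r2, magnitude and activity.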
SW480 rerep = inducers of DNA re-replication in SW480 colon cancer cells; SW480 DNA re-replication, Hoechst DNA content imaging, 48 h; Potency, µM (doses to about 46.1 µM), most hits filed as activators; AID 624297; 340,000 tested, 1.8% active; further: nearly all actives have a fitted effect of over 55% in size
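Per well, 250 cells were exposed to pinned compound for 48 hr. Nuclear DNA was visualised with Hoechst (40 min, 37 C) and total object intensity recorded by fluorescence scanning.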
KB-3-1 tox = kills parental KB-3-1 adenocarcinoma cells. 400,000 tested, 1.4% active. KB-3-1 viability, CellTiter-Glo ATP luminescence, 72 h. AID 1347075. Potency, µM (series often up to 46.1 µM), hits mostly cytotoxic; further: nearly all actives have a fitted effect of over 60% in size
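Cells are dispensed, compounds pinned in, plates held at 37 °C for 72 h, then CellTiter-Glo is added and luminescence read after 10 minutes. Cell line: parental KB-3-1 in phenol-red-free DMEM, 10% FBS.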
HT1080NT lethal = kills 2HG-producing HT-1080-NT fibrosarcoma cells; AID 686970; Potency, µM (doses to about 46.1 µM), hits mostly cytotoxic; 360,000 tested, 1.6% active; HT-1080-NT fibrosarcoma viability, CellTiter-Glo ATP luminescence, 48 h;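 further: NT is the 2HG producing partner of a matched IDH1 knockdown line; nearly all actives have a fitted effect of over 55% in size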
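Viability of the 2HG-overproducing fibrosarcoma line after 48 hours of compound exposure at 37 degrees C was determined by luminescence with CellTiter-Glo, and concentration-effect curves were then fitted and categorized.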
Hits are given with their value; . = inactive; ? = inconclusive; / = no result given; [ ] = dose if it differs, or a comment. Most compounds without a hit are left out; they make up all but 7.9% or so of the library. The call rests on the fitted dose curve; in most records, active means well fitted curve in the direction sought with a large enough effect; inconclusive means small, poorly fitted or top-dose-only effect, or another doubt; inactive means no such curve, though single readings can be large; an effect the other way counts as inactive or inconclusive.

SMILES	MCF10A rerep	KB-V1 cytotox	HT1080 IDH1KD tx	SW480 rerep	KB-3-1 tox	HT1080NT lethal
O=C(O)c1cccc(-c2ccc(/C=N/Nc3ccc([N+](=O)[O-])cc3)o2)c1	18.4µM	.	.	?	.	.
Cc1cc(C)cc(NS(=O)(=O)c2ccc3c(c2)CCCN3C(=O)C2CCC2)c1	/	.	/	/	?	/
COc1ccc(S(=O)(=O)N(C)C[C@H]2Oc3c(NC(=O)Nc4ccc(C(F)(F)F)cc4)cccc3C(=O)N([C@H](C)CO)C[C@@H]2C)cc1	?	?	20.6µM	.	?	?
CCOc1ccc(C(O)(c2ccccc2OC)C(CN2CCCC2)c2ccccc2)cc1 (stereo not given)	?	.	.	.	?	.
O=C(Nc1nnc(-c2ccccc2Cl)o1)c1ccc(S(=O)(=O)N2CCCCCC2)cc1	4µM	8.2µM	8.2µM	?	?	4.1µM
Cc1c(NC(=O)c2cccs2)cccc1-c1nc2cc(Cl)ccc2o1	/	.	/	/	.	/
O=C1/C(=C/c2ccccc2)CCC1C1CCCC1 (stereo not given)	.	.	.	.	.	.
COc1cc(NC(=O)Cn2nc(C(F)(F)F)c(Br)c2C)cc([N+](=O)[O-])c1	.	18µM	.	.	.	.
CN(C)CC(O)c1ccc(C=Cc2ccc(Cl)cc2)cc1 (stereo not given)	?	?	5.8µM	.	?	.
Cc1ccc(-c2[nH]ncc2CNCCc2cnn(-c3ccccc3)c2)cc1C	?	.	?	?	?	18µM
CCS(=O)(=O)c1ccc2oc(SCC(=O)NCc3ccccc3)nc2c1	.	.	.	.	.	.
Clc1ccc(-c2nnnn2-c2ccc(Cl)cc2)cc1	.	.	.	.	?	?
CCn1nc(NC(=O)C(C)(C)C)c2cc3cccc(C)c3nc21	6.51µM	.	.	?	.	.
CC(=O)Oc1ccc(C2=Cc3ccc(OC(C)=O)cc3OC2C)cc1 (stereo not given)	4.1µM	?	16µM	?	?	?
COc1ccc2c(c1)c(/C=C/c1cc[n+](C)cc1)cn2C	.	?	.	.	16µM	.
COc1cccc(CNC(=O)Cc2ccc(-n3c(=O)[nH]c4ccccc4c3=O)cc2)c1	?	?	?	?	4.11µM	?
COC(=O)c1cc(-c2c(C)oc3cc(O)ccc3c2=O)c(C)o1	.	.	.	.	.	.
CCc1cc(=O)oc2c3c(cc(OCC(=O)Nc4cccnc4)c12)OC(C)(C)CC3	?	16µM	.	.	.	.
Cc1ccc2nc(SCC(=O)c3cc(C)n(C)c3C)[nH]c2c1	.	.	.	.	.	.
Cc1ccc2nc(SCC(=O)Nc3cc(C(F)(F)F)ccc3N3CCOCC3)[nH]c2c1	0.581µM	?	1.03µM	5.17µM	0.82µM	?
O=S(=O)(c1ccc2nc(Cc3cccc(C(F)(F)F)c3)[nH]c2c1)N1CCOCC1	2.9µM	.	.	?	.	.
CCCCc1c(O)c2ccccc2n(CCCC)c1=O	.	.	.	.	.	.
O=C(Nc1ccc2c(c1)OCCO2)c1ccc(Br)c(S(=O)(=O)N2CCOCC2)c1	?	?	.	.	.	.
O=C(CNC(=O)c1ccccc1)OCC(=O)c1ccccc1	/	.	/	/	.	/
Cc1c(Cc2ccc3c(c2)OCO3)sc(NC(=O)c2ccc3ccccc3c2)c1C(N)=O	14.6µM	.	.	.	?	.
SMILES	MCF10A rerep	KB-V1 cytotox	HT1080 IDH1KD tx	SW480 rerep	KB-3-1 tox	HT1080NT lethal
Cc1c(NC(=O)/C=C/c2cccs2)c(=O)n(-c2ccccc2)n1C	.	.	.	.	.	.
Cc1cc2oc(C(=O)NCc3ccccc3)cc(=O)c2cc1C	.	.	.	8.2µM	.	?
CCCCCCCCN1C(=O)[C@H](CC(=O)NCc2cccs2)C[C@@]2(C(=O)OC)CCCCC=C12	/	21µM	?	/	?	?
Cc1cc[n+](-c2[nH]c(=O)sc2/C=N/N=C(\[O-])c2ccncc2)cc1	.	.	.	.	.	.
O=C(Nc1ccccc1N1CCOCC1)c1ccccc1NS(=O)(=O)c1ccc(F)cc1	.	.	.	.	.	.
O=C(O)CCn1cc(/C=C2/NC(=S)N(c3ccccc3)C2=O)c(-c2ccccc2)n1	.	.	.	.	.	.
Nc1c(Cl)ncnc1N/N=C/c1ccccn1	?	.	?	?	8.2µM	?
COc1cccc(N2CCN(C(=O)c3ccc(CS(=O)c4ccc(C)cc4)o3)CC2)c1 (stereo not given)	?	?	0.29µM	?	0.37µM	0.21µM
COC(=O)c1cc(-c2c(C)oc3cc(OC)ccc3c2=O)c(C)o1	.	18µM	.	.	.	.
CC1=CN2C(=N)/C(=C/c3cn(CCCOc4ccccc4C)c4ccccc34)C(=O)N=C2S1	.	.	.	15µM	.	.
CCCCN1C(=O)C(O)=C(C(C)=O)C1c1ccccc1 (stereo not given)	.	.	.	.	.	.
O=C(NC(=S)Nc1ccc(N2CCCCC2)cc1)c1ccco1	?	8.2µM	14µM	?	.	7.1µM
Cc1noc(C)c1CSc1nc2ccccc2c(=O)n1-c1ccc(Cl)cc1	?	23µM	7.1µM	?	?	10µM
O=c1[nH]ncc(NCCc2ccccc2)c1Cl	.	8.2µM	.	.	?	.
CCOc1ccc(C2C=C(c3ccc(C)cc3)Nc3nnnn32)cc1 (stereo not given)	?	?	13µM	.	?	?
Cc1ccc(C)c(NC(=O)CN(C)C(=O)c2cccc(S(=O)(=O)N3CCCC3)c2)c1	.	?	.	.	.	.
C[C@H](NC(=O)c1[nH]cnc1C(=O)Nc1ccccc1F)c1ccccc1	/	18µM	.	/	?	.
COc1cccc(NC(=O)Cn2c(=O)n(C)c(=O)c3sc4c(c32)COC(C)(C)C4)c1	.	.	.	.	.	.
c1ccc2c(N3CCOCC3)nc(-c3ccncc3)nc2c1	.	13µM	.[9.24 µM]	.	?	.
CCOCCCNC(=S)N(Cc1ccccc1)Cc1nc2ccccc2c(=O)[nH]1	.	.	.	.	.	.
